Screening results: PubChem BioAssay, National Center for Advancing Translational Sciences (NCATS)
Sampled rows, rich in hits. Any-hit rate of the full collection: about 7.3%.
HCMV inh – blocks human cytomegalovirus replication; HFF cells, HCMV-luciferase reporter, 72 h; stronger effect = lower value; activity change, negative = inhibition, % at 57.5 µM; hit rate 4.5% among 410,000; in the data active = activity change below about -60%; inconclusive = no clear call, values can overlap the other calls; inactive = above about -39%
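Two-dose cell screen: HFF monolayers treated with compounds and infected with luciferase-expressing HCMV at 1 PFU/cell, 72 h at 37C, then lysed for luciferase measurement.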
FMDV inh – antivirals against foot and mouth disease virus; FMDV antiviral cell-based qHTS; Potency, µM (top dose mostly 57.9 µM), without a hit: at the highest dose activity change, negative = inhibition, most hits filed as inhibitors; hit rate 1.2% among 410,000; calls by dose curve; tested in HEK293T cells; note: read-out not given here; potency is the fitted concentration of half-maximal effect; nearly all actives have a fitted effect of over 45% in size
AmpC no deterg – AmpC beta-lactamase inhibition without detergent. P00811. AmpC nitrocefin hydrolysis, absorbance 480 nm, 0.0001% Triton. Potency, µM (top dose mostly 57.1 µM), for the others: at the top dose activity change, negative = inhibition, actives largely listed as inhibitors. hit rate 0.52% among 330,000;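 note: potency is the fitted concentration of half-maximal effect; plate controls were no compound for no effect and no enzyme for full effect; nearly all actives have a fitted effect of over 20% in size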
Target sequence (P00811 whole entry, looked up): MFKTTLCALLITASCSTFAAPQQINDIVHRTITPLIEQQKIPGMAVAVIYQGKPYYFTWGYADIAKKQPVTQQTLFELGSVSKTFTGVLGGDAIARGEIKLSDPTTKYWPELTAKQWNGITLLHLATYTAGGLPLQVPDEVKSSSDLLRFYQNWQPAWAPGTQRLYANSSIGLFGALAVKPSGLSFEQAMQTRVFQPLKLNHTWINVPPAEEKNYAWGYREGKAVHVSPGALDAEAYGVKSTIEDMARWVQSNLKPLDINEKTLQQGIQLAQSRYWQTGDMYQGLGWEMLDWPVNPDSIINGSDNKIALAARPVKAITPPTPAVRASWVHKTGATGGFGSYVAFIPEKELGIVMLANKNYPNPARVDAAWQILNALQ
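20 mM phosphate pH 7.0 + 0.01% (detergent screen) or 0.0001% Triton X-100; 5.3 nM AmpC reagent; cpd preinc 15 min RT; nitrocefin (800 uM stock) to start; A480 q20 s × 4 min; Activity was normalised to no-enzyme and no-compound control wells.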
AmpC inh detg – blocks E. coli AmpC beta-lactamase in detergent assay; P00811; AmpC hydrolysis of nitrocefin, absorbance 480 nm, 0.01% Triton; Potency, µM (highest dose often 114 µM), for inactives: at the highest dose activity change, negative = inhibition, actives largely listed as inhibitors; hit rate 0.041% among 370,000; AID 485294;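 note: potency is the fitted concentration of half-maximal effect; 0% = no-compound wells and -100% = no-enzyme wells; nearly all actives have a fitted effect of over 25% in size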
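AmpC (5.3 nM in the dispensed reagent) in 20 mM phosphate pH 7.0 with 0.01% (detergent screen) or 0.0001% Triton X-100 was preincubated with compounds for 15 min at room temperature. Nitrocefin was then added from an 800 uM solution, and hydrolysis was followed at 480 nm.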
HCV inhibitor – HCV inhibition | hit rate 3.4% among 340,000 | Potency, µM (titrated, usually from 41.8 µM), inactives show top-dose activity change, negative = inhibition, actives largely listed as inhibitors | Huh7.5.1 HCVcc-Cre infection, luciferase reporter, 44 h; note: potency is the fitted concentration of half-maximal effect
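A cell-based infection assay in which seeded cells (1,000 per well) receive test compound after 4 h, are inoculated with HCVcc-Cre at approximately 0.5 moi, and are incubated 44 h before luminescence detection.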
An asterisk follows results filed as active; ? = inconclusive; . = no result shown; + = active, no number; ! = not confirmed by another sample; [ ] = remark or other dose. Unless noted, calls come from the whole dose curve; as a rule, active = well fitted curve in the direction sought with a large enough effect; inconclusive = small, poorly fitted or top-dose-only effect, or another doubt; inactive = no such curve, though single readings can be large; an effect the other way counts as inactive or inconclusive. Unless noted, % is set by controls: 0 for no effect and ±100 for the full control effect.

SMILES | HCMV inh | FMDV inh | AmpC no deterg | AmpC inh detg | HCV inhibitor
NS(=O)(=O)c1ccc(N2N=C(c3ccccc3)CC2c2cccc(F)c2)cc1 (stereo not drawn) | -11.7 | -16.2% | -25.6% | ? | ?
O=C(CSc1nc2ccccc2c(=O)n1CCCN1CCOCC1)Nc1ccc(F)c(Cl)c1 | -18.2 | ? | 207.5% | . | 1.78µM*
O=C(N/C(=C/c1ccccc1)C(=O)N1CCCCC1)c1ccco1 | -10.0 | 11.5% | -10.9% | 1.2% | 8.7%
CC(CCc1ccccc1)NCC#N (stereo not drawn) | -61.1* | -8.1% | -9.2% | 1.2% | 15.2%
O=C(C1CCCCC1)N1CCOc2ccc(CN3CCN(Cc4ccccn4)CC3)cc2C1 | . | 23.2% | . | . | .
COc1cc(/C=C2\SC(=S)N(CCC(=O)NCCc3ccccc3)C2=O)cc(OC)c1OC | 7.5 | -2.1% | -9.4% | -9.0% | -6.3%
Cc1ccccc1-n1ccnc1SCC(=O)Nc1cccc(S(=O)(=O)NC2=NCCC2)c1 | -61.0* | 19.2% | -0.2% | . | -1.2%
CC(O)(COc1ccccc1)c1ccc2c(c1)CN(Cc1ccc3nsnc3c1)CCO2 (stereo not drawn) | . | -15.6% | . | . | .
Cc1c(-c2ccccc2)n(-c2ccccc2O)c2nc3c(c(=O)n(C)c(=O)n3C)n12 | -63.5* | 25.1µM* | . | -0.6% | .
Cc1ccc(NC(=O)C2CCN(c3nc(-c4ccc(C(C)C)cc4)no3)CC2)c(Cl)c1 | -69.4* | ? | . | -0.2% | .
COc1ccc(NC(=O)c2cccc3c(-c4ccc(O)c(OC)c4)coc23)cc1 | 19.7 | -5.0% | . | . | .
CN(C)S(=O)(=O)c1cccc(C(=O)Nc2ccccc2)c1 | 15.2 | -3.5% | -21.3% | 0.5% | -28.1%
CCc1sc(C(=O)NNC(=O)c2cncc(Br)c2)cc1C | -22.4 | 0.6% | -6.8% | . | -1.0%
Cc1ccc(C(O)c2cccnc2)o1 (stereo not drawn) | 73.9 | 3.2% | -20.9% | -7.8% | -29.8%
O=C(Cn1cnc2ccccc21)N/N=C/c1ccccc1 | 12.5 | -15.2% | -17.7%[11.4 µM] | ? | 8.4%
Cc1oc(-c2cccc(NC(=O)C3CCCN(C)C3)c2)nc1CNC(=O)c1coc2c1C(=O)CCC2 (stereo not drawn) | . | -3.0% | . | . | .
O=C(CCCN1C(=O)/C(=C/c2ccco2)SC1=S)Nc1cccc(C(=O)O)c1 | -24.6 | 2.5% | -24.2% | 2.6% | 24.7%
O=C(CSc1nc(-c2ccco2)cc(C(F)(F)F)n1)Nc1ccc2c(c1)CCC2 | -22.0 | -11.6% | -24.4% | 1.6% | ?
Cn1c(N2CCN(c3ccccn3)CC2)nc2c1c(=O)n(Cc1ccc(Cl)cc1)c(=O)n2C | -84.1* | 20µM* | 2.9% | ? | 14.9%
O=C1C(=Cc2cccc(O)c2O)SC(=S)N1CCCN1CCOCC1 | -97.5* | 0.0% | . | . | .
COCCNC(=O)c1ccc2c(c1)CCN2S(C)(=O)=O | -61.8* | -4.6% | -19.5% | 1.0% | 13.9%
Cc1ccc2c(c1)nnn2C1CCN(S(=O)(=O)c2cccc(S(=O)(=O)N(C)C)c2)CC1 | -30.8 | 17.8µM* | -4.6% | 0.4% | 10µM*
COCCn1c(-c2ccccc2)c(C)n2c3c(=O)n(C)c(=O)n(C)c3nc12 | -33.5 | 3.16µM* | . | 2.0% | .
COC(=O)c1cccc(NC(=O)c2ccc(S(=O)(=O)N(C)c3ccccc3OC)cc2)c1 | 28.8 | 35.5µM* | . | . | .
COc1ccc(-c2noc(N3CCC(C(=O)N4CCN(c5ccccc5F)CC4)CC3)n2)cc1 | -3.7 | 11.2µM* | . | -0.8% | .
SMILES | HCMV inh | FMDV inh | AmpC no deterg | AmpC inh detg | HCV inhibitor
Cc1oc(-c2ccc(Cl)cc2)nc1CN1CCC(C(=O)N2CCN(Cc3ccccc3)CC2)CC1 | -32.4 | 0.0% | 162.4% | -5.8% | -21.0%
CSc1nc(C)cc(OCCNS(=O)(=O)c2cc(C)ccc2C)n1 | -8.3 | 9.0% | -7.5% | 1.9% | 22.4µM*
CC(=O)c1ccc(NC(=O)c2ccc(CNc3c(N4CCOCC4)c(=O)c3=O)cc2)cc1 | -31.6 | 45.4% | 36.8% | 6.6% | -5.0%
CCOc1cnn(-c2cc(Oc3ccc(C)cc3)ncn2)c(=O)c1Cl | 1.0 | 0.0% | 22.3% | 1.9% | -5.8%
CCS(=O)(=O)N1CCCc2cc(C(=O)Nc3cc([N+](=O)[O-])ccc3C)ccc21 | -39.0 | 28.2µM* | . | 2.1% | .
CCN(CC)c1ccc(/C=N/NC(=O)c2c[nH]c3ccccc23)cc1 | -67.0* | 5.7% | -27.6% | ? | ?
CSCCC(NC(=O)c1ccccc1Cl)C(=O)N1CCN(C(C)=O)CC1 (stereo not drawn) | 76.2 | -14.2% | -15.7% | ? | -2.5%
C/C(=N\NC(=O)c1ccc(N2CCCC2=O)cc1)c1ccc(O)cc1O | 4.8 | 0.0% | -14.7% | -2.4% | ?
CC(=O)c1sc(N)c(C(=O)OC(C)C)c1C | 126.8 | 13.6% | -9.0% | 1.5% | 14.1µM*
Cc1nc(C)c(-c2csc(Nc3cccc(O)c3)n2)s1 | 38.5 | 31.7% | -32.4% | 2.5% | 25.1µM*
Cc1cc(Br)c(OCc2ccc(C(=O)N/N=C/c3ccc[nH]3)cc2)c(Br)c1 | + | ? | 10.8% | -1.4% | -3.9%
Cc1cc(O)ccc1C1(c2ccc(O)cc2C)OC(=O)c2ccccc21 | -95.9* | -10.8% | -30.0% | -2.3% | 2.4%
Nc1nonc1-n1nnc(C(=O)N/N=C/c2ccc(Cl)cc2Cl)c1CN1CCCC1 | 1.1 | -12.6% | -19.7% | ? | 13.6%
O=C(CC(C(=O)O)C1CCCO1)NCc1ccccc1 (stereo not drawn) | -101.3* | -9.2% | -22.3% | -6.8% | 5.0%
Cc1cc(=O)c2c(ccc3c(=O)cc(C)[nH]c32)[nH]1 | 2.4 | . | . | . | .
Cc1cn(CC(=O)NCCCc2ccccc2)c(=O)[nH]c1=O | 23.7 | -15.4% | . | . | 2.82µM*
COc1ccc(OC(=O)C(C)N2C(=O)c3ccccc3C2=O)cc1 (stereo not drawn) | 7.3 | 5.4% | -17.4% | -15.1% | -0.6%
Cc1sc2ncnc(N/N=C/c3ccccc3O)c2c1C | -100.5* | 30.1% | 30.8% | ? | ?
CCCCN(CC)CCCNC(=O)c1cn(CC)c2ccc(S(=O)(=O)N3CCc4ccccc4C3)cc2c1=O | -60.0*! | 0.0% | 55.2% | -5.7% | ?
Cn1c(=O)c2c(nc(CN3CCN(C(=O)c4ccco4)CC3)n2CC(=O)C(C)(C)C)n(C)c1=O | 3.2 | 38.0% | 59.5% | ? | 13.2%
O=C(Nc1ccc(Oc2ccccc2)cc1)C1CCCN(c2ncccn2)C1 (stereo not drawn) | -71.6* | -5.3% | -0.6% | ? | 21.5%
COc1ccc(CN2CCN(Cc3ccc4ccccc4c3)CC2)cc1OC | -64.9* | ? | 100.2% | 1.2% | ?
Cc1c(C(=O)N2CCOc3ccccc3C2)sc2ncnc(NCCCN3CCOCC3)c12 | . | -9.8% | . | . | .
